# From the antibiotic and cytotoxicity screens of Wong et al. (2023)
# Out of some 39,000 compounds screened, about 3,300 (8.5%) were called active. The full list was thinned out, with actives kept by preference.
# Test system: HepG2
# Test: cytotoxicity call (relative viability < 0.9)
# Conditions: 10 µM
row,SMILES,cytotoxicity call
1,CN(C)CC(=O)N[C@H]1CC[C@H](CCNS(=O)(=O)c2ccccc2)O[C@@H]1CO,inactive
2,Nc1ncnc2c1ncn2[C@H]1O[C@H](COP(=O)(O)O)[C@@H](O)[C@H]1O,inactive
3,CCCCOc1ccc(OCCCN2CCOCC2)cc1.Cl,inactive
4,CCOC(=O)C1=C(COCCN)NC(C)=C(C(=O)OC)C1c1ccccc1Cl.O=S(=O)(O)c1ccccc1 (stereo not given),active
5,CNCCC(Oc1ccc(C(F)(F)F)cc1)c1ccccc1.Cl (stereo not given),active
6,Cc1noc(C)c1S(=O)(=O)Nc1ccc2c(c1)C(=O)N([C@@H](C)CO)C[C@@H](C)[C@H](CN(C)C(=O)Nc1ccc(C(F)(F)F)cc1)OCCCC[C@H](C)O2,inactive
7,C[C@@H]1CCCCO[C@@H](CN(C)CC2CCCCC2)[C@H](C)CN([C@H](C)CO)C(=O)c2cc(NS(=O)(=O)c3cccs3)ccc2O1,inactive
8,CCNc1nc(SCC(N)=O)nc(N2CCOCC2)n1,inactive
9,O=C(C[C@@H]1C[C@H]2c3cc(NS(=O)(=O)c4ccc(F)cc4)ccc3O[C@H]2[C@@H](CO)O1)NCc1cccc(F)c1,inactive
10,C[C@@H]1CN([C@H](C)CO)C(=O)c2cccc(NS(=O)(=O)c3ccccc3)c2O[C@H]1CN(C)Cc1ccc(Oc2ccccc2)cc1,inactive
11,CC(C)Cn1cnc2ccccc21,inactive
12,C[C@H](O)C#Cc1ccc2c(c1)O[C@H](CN(C)C(=O)Cc1ccccn1)[C@@H](C)CN([C@H](C)CO)S2(=O)=O,inactive
13,COc1cccc(C#Cc2ccc3c(c2)O[C@H](CN(C)C(=O)c2ccccn2)[C@H](C)CN([C@@H](C)CO)S3(=O)=O)c1,inactive
14,C[C@H]1CN([C@@H](C)CO)C(=O)c2cc(NC(=O)c3ccncc3)ccc2O[C@H]1CN(C)Cc1ccc(-c2ccccc2)cc1,inactive
15,C[N+](C)(C)CCCCNC(=O)[C@@H]1C[C@@H]2C(=O)N3CCC[C@H]3C(=O)N2[C@@H]1c1cccc(OCCO)c1,inactive
16,C[C@H](CO)N1C[C@H](C)[C@H](CN(C)C(=O)Nc2ccc(C(F)(F)F)cc2)Oc2ccc(NC(=O)Cc3ccccc3)cc2C1=O,active
17,C[C@H]1CN([C@@H](C)CO)C(=O)c2cc(NS(=O)(=O)c3cccs3)ccc2O[C@@H]1CN(C)S(=O)(=O)c1ccc(F)cc1,inactive
18,C[C@H](O)C#Cc1ccc2c(c1)O[C@@H](CN(C)C(=O)CN(C)C)[C@H](C)CN([C@H](C)CO)S2(=O)=O,inactive
19,CCN(CC)C(=O)c1ccc[n+](CC(N)=O)c1,inactive
20,C[C@H]1CCCCO[C@H](CN(C)C(=O)NC2CCCCC2)[C@@H](C)CN([C@@H](C)CO)C(=O)c2cc(NC(=O)Nc3ccccc3)ccc2O1,active
21,COC(=O)c1c(CC[C@@H](CO)NC(=O)N[C@H](Cc2ccccc2)Cn2cc(-c3ccccc3N)nn2)oc(C(C)=O)c1C(=O)OC,inactive
22,Cc1ccc(N2CCC[C@]3(CCNC3=O)C2)nn1,inactive
23,COc1ccc(NC(=O)N(C)C[C@H]2OCCCC[C@@H](C)Oc3ccc(NS(=O)(=O)c4c(C)noc4C)cc3C(=O)N([C@@H](C)CO)C[C@H]2C)cc1,inactive

row,SMILES,cytotoxicity call
1,O=C1CCC(c2ccc(O)cc2)CC1,inactive
2,C[C@@H]1CN([C@@H](C)CO)C(=O)c2cc(NS(=O)(=O)c3ccc(Cl)cc3)ccc2O[C@@H](C)CCCCO[C@H]1CN(C)Cc1ccc2c(c1)OCO2,active
3,C[C@@H]1CCCCO[C@@H](CN(C)C)[C@H](C)CN([C@H](C)CO)C(=O)c2cc(NC(=O)CCCCCC(=O)Nc3ccccc3N)ccc2O1,inactive
4,O=C1c2c(O)ccc(O)c2C(=O)c2c(NCCNCCO)ccc(NCCNCCO)c21,active
5,COc1ccc(C2=C(NC(=O)c3ccc(OC)cc3-c3cccc(OC)c3)C(=O)c3ccccc3C2=O)cc1,active
6,C[C@@H]1CCCCO[C@H](CN(C)C(=O)C2CCCCC2)[C@H](C)CN([C@@H](C)CO)C(=O)c2cc(NS(=O)(=O)c3ccc(Cl)cc3)ccc2O1,inactive
7,C[C@H](CO)N1C[C@H](C)[C@H](CN(C)Cc2ccc(Cl)c(Cl)c2)Oc2ccc(NS(=O)(=O)c3ccc(F)cc3)cc2C1=O,inactive
8,C[C@@H]1CN([C@@H](C)CO)C(=O)c2cccc(NC(=O)Nc3ccc(C(F)(F)F)cc3)c2O[C@@H]1CN(C)S(=O)(=O)c1ccc(F)cc1,inactive
9,C[C@@H]1CCCCO[C@H](CN(C)Cc2ccccc2)[C@@H](C)CN([C@H](C)CO)C(=O)c2cc(NC(=O)Cc3ccccc3)ccc2O1,inactive
10,Cc1ccc(S(=O)(=O)Nc2ccc3c(c2)C(=O)N([C@H](C)CO)C[C@@H](C)[C@H](CN(C)CC2CCCCC2)OCCCC[C@@H](C)O3)cc1,inactive
11,C[C@@H]1CN([C@H](C)CO)C(=O)c2cc(NC(=O)C3CCCCC3)ccc2O[C@@H](C)CCCCO[C@@H]1CN(C)C(=O)c1ccncc1,inactive
12,O=C(c1ccc(Cl)cc1)n1c2ccccc2c2ccccc21,active
13,C[C@@H]1CN([C@@H](C)CO)C(=O)c2cccc(NS(=O)(=O)c3cccs3)c2O[C@H]1CN(C)Cc1ccc(Cl)c(Cl)c1,inactive
14,C[C@@H]1CN([C@@H](C)CO)C(=O)c2cc(NC(=O)Nc3ccccc3)ccc2O[C@@H](C)CCCCO[C@@H]1CN(C)Cc1ccc2c(c1)OCO2,active
15,Cc1ccc(S(=O)(=O)N(C)C[C@H]2Oc3ccc(NS(=O)(=O)c4cccs4)cc3C(=O)N([C@@H](C)CO)C[C@@H]2C)cc1,inactive
16,Cc1cccc(N2CCC(N)CC2)c1,inactive
17,OC[C@H]1CC[C@@H]2O[C@H](CCc3ccc(C#CCc4ccccc4)cc3)[C@@H](n3cc(-c4ccccc4)nn3)C[C@@H]2O1,inactive
18,C[C@@H]1CN([C@H](C)CO)C(=O)c2cc(NS(=O)(=O)c3ccc(Cl)cc3)ccc2O[C@@H]1CN(C)Cc1ccc(Oc2ccccc2)cc1,active
19,C[C@H]1CN([C@@H](C)CO)C(=O)c2cccc(NC(=O)NC3CCCCC3)c2O[C@H]1CN(C)S(=O)(=O)c1cn(C)cn1,inactive
20,Cc1noc(C)c1NC(=O)N(C)C[C@H]1OCCCC[C@H](C)Oc2ccc(NS(=O)(=O)c3ccccc3)cc2C(=O)N([C@@H](C)CO)C[C@H]1C,inactive
21,Cc1ccc(S(=O)(=O)Nc2cccc3c2O[C@@H](CN(C)Cc2ccc(-c4ccccc4)cc2)[C@@H](C)CN([C@H](C)CO)C3=O)cc1,active
22,C[C@H](CO)N1C[C@H](C)[C@H](CN(C)Cc2ccc3c(c2)OCO3)OCCCC[C@H](C)Oc2ccc(NS(=O)(=O)c3ccc(Cl)cc3)cc2C1=O,inactive
23,COc1cccc(CN(C)C[C@H]2OCc3ccccc3-c3c(n(C)c4ccccc34)C(=O)N([C@@H](C)CO)C[C@@H]2C)c1,inactive

row,SMILES,cytotoxicity call
1,CN1CCN(C(=O)C[C@H]2CC[C@H](NC(=O)Cc3ccccn3)[C@@H](CO)O2)CC1,inactive
2,O=C(O)CCC(=O)c1ccc(-c2ccccc2)cc1,inactive
3,CC(=O)NCCCC[C@@H]1NC(=O)[C@@H]2C[C@H](C(=O)NCCCC[N+](C)(C)C)[C@H](c3cccc(OCCO)c3)N2C1=O,active
4,C[N+](C)(CCOc1ccccc1)Cc1ccccc1.O=C([O-])c1cc2ccccc2cc1O,inactive
5,CS(=O)(=O)CS(=O)(=O)C1=C(N2CCOCC2)C2CCN1CC2,inactive
6,C[C@H]1CN([C@@H](C)CO)S(=O)(=O)c2ccc(-c3cccc(C(=O)N(C)C)c3)cc2O[C@@H]1CN(C)C(=O)Cc1ccccn1,inactive
7,COc1ccc(NC(=O)Nc2ccc3c(c2)C(=O)N([C@H](C)CO)C[C@@H](C)[C@H](CN(C)S(=O)(=O)c2ccccc2)OCCCC[C@H](C)O3)cc1,active
8,C[C@@H]1CN([C@@H](C)CO)S(=O)(=O)c2ccc(C#Cc3ccccc3)cc2O[C@@H]1CN(C)C(=O)c1ccccn1,inactive
9,COc1ccc(NC(=O)Nc2ccc3c(c2)C(=O)N([C@@H](C)CO)C[C@H](C)[C@H](CN(C)Cc2ccc4c(c2)OCO4)OCCCC[C@H](C)O3)cc1,inactive
10,O/N=C1\CCCCc2c1[nH]c1ccc(C3CCCCC3)cc21,inactive
11,O=C(C[C@H]1CC[C@@H](NC(=O)c2cnccn2)[C@@H](CO)O1)NCc1ccccc1F,inactive
12,O=C(C[C@@H]1C=C[C@H](NC(=O)c2cnccn2)[C@@H](CO)O1)NCc1ccccc1F,inactive
13,COc1ccc(CN(C)C[C@H]2OCCCC[C@@H](C)Oc3ccc(NC(=O)NC4CCCCC4)cc3C(=O)N([C@@H](C)CO)C[C@H]2C)cc1,inactive
14,O=C(C[C@H]1CC[C@@H]2[C@H](COC[C@@H](O)CN2S(=O)(=O)c2ccccc2)O1)NCCN1CCCCC1,inactive
15,C[C@H]1CN([C@@H](C)CO)C(=O)Cc2cc(NC(=O)c3ccncc3)ccc2O[C@@H]1CN(C)S(C)(=O)=O,inactive
16,C=CCN1C(=O)[C@@]2(O[C@H](CCOC(=O)NCCCCCC(=O)NO)[C@@H]([Si](C)(C)c3ccc(OC)cc3)[C@@H]2C)c2cc(I)ccc21,inactive
17,C[C@@H]1CN([C@H](C)CO)C(=O)Cc2cc(NS(C)(=O)=O)ccc2O[C@@H]1CN(C)Cc1ccc(C(F)(F)F)cc1,inactive
18,C[C@@H]1CCCCO[C@@H](CN(C)C(=O)Nc2ccccc2)[C@@H](C)CN([C@@H](C)CO)C(=O)c2cc(NC(=O)c3ccccc3)ccc2O1,inactive
19,O=C(CCCCCCC(=O)Nc1ccccc1O)N/N=C/c1ccc(N(c2ccccc2)c2ccccc2)cc1,active
20,CC(C)C[C@H](NC(=O)[C@H](CCc1ccccc1)NC(=O)CN1CCOCC1)C(=O)N[C@@H](Cc1ccccc1)C(=O)N[C@@H](CC(C)C)C(=O)[C@@]1(C)CO1,active
21,CC[C@@]1(O)C[C@H](O[C@H]2C[C@H](N(C)C)[C@H](O[C@H]3C[C@H](O)[C@H](O[C@H]4CCC(=O)[C@H](C)O4)[C@H](C)O3)[C@H](C)O2)c2c(cc3c(c2O)C(=O)c2c(O)cccc2C3=O)[C@H]1C(=O)OC,active
